Consider 34 molecules from PubChem BioAssay (NCI).

About 83,000 compounds went through this panel and 20% of them were active in at least one assay; those are over-represented in the sample as a whole.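 Step 1: grow cells in 96-well plates. Step 2: add test compound at a single concentration. Step 3: incubate 48 h. Step 4: record percent growth.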 Activity calls are given as the source filed them. The calls were made as follows: active = growth percent below 10; inactive = the rest.

One assay has as its system OVCAR-8 ovarian. Description: NCI-60 one-dose screen, 48 h (100 = growth as untreated, 0 = no growth, -100 = all killed). As to conditions: 10 µM.
Consider `Cn1cc(-c2cc(N)n3nc(-c4c[nH]c5ccc(Br)cc45)cc3n2)c2cc(Br)cnc21`, for which the growth is -41.6% (active).
The same measure, in the same setting: for `CC(=O)Nc1ccc(-n2cnc3cc(-c4ccc(NS(C)(=O)=O)cc4)ccc32)cc1` the value was 66.9% (inactive); for `COc1ccccc1C(=O)NNC(=O)CSc1nc2c(c(=O)[nH]1)CCCC2`, 109% (inactive); for `O=c1[nH]c2ccccc2cc1CSc1ccc(Nc2nccc(-c3ccc(C(F)(F)F)cc3)n2)cc1`, -25.9% (active).
In the case of `COc1cnc2c(c1)C(=O)c1c-2n(CCCNCCO)c(=O)c2cc(OC)c(OC)cc12`, the growth is 30.4% (inactive).
As to `C/C(=N\N=C\c1ccc(Cl)c([N+](=O)[O-])c1)c1ccc2c(c1)Nc1ccccc1S2`, the growth was 6.83% (active).

The next assay relates to OVCAR-5 ovarian. The assay is described as above. As to conditions: 10 µM.
`C#CCNC(=O)CCC(=O)OC[C@]12CC[C@@H](C(=C)C)[C@@H]1C1CC[C@@H]3[C@@]4(C)CCCNC(C)(C)[C@@H]4CC[C@@]3(C)[C@]1(C)CC2` (some centres undefined): the growth was 47.3% (inactive).
Take `Cc1ccc(-c2nc(Nc3ccc(S(N)(=O)=O)cc3)c3ccccc3n2)cc1`: the growth was 68.9% (inactive).
Take `N#Cc1ccc(-c2nn(-c3ccc(C(=O)O)cc3)cc2CNc2cccc(Br)c2)cc1`: the growth was 99.6% (inactive).
Turning to `Cc1noc2c(Cc3ccc([N+](=O)[O-])cc3)nn(CC(=O)N/N=C/c3ccc(Br)cc3)c(=O)c12`, the growth was 96.9% (inactive).
On to `Cc1ccc(/C=C/C(=O)c2ccc(NC(=O)CSc3nnc(-c4c[nH]c5ccccc45)n3-c3ccccc3)cc2)c(C)c1`, for which the growth is 77.3% (inactive).
As to `O=C1c2ccccc2C(=O)c2c1c(C(=O)c1ccc(Cl)cc1)n1c2ccc2c3ccccc3ccc21`, the growth was 115% (inactive).
As to `COc1ccc(C(=O)Nc2sc3c(c2C#N)CCC(=O)C3)cc1C(F)(F)F`, the growth is 35.3% (inactive).
As for `COc1ccc(C2NC(=S)NC(C)=C2C(=O)OC(C)C)cc1OC` (centres undefined), the growth is 105% (inactive).
As to `COc1ccc(OC)c(/C=N/NC(=O)c2ccc3nc(-c4ccc(Cl)cc4)[nH]c3c2)c1`, the growth is 104% (inactive).
The same measure, in the same setting: then `Nc1nc(Nc2ccc(Cl)cc2)n(Cc2cccc(Br)c2)n1`, with -24.5% (active).
For `O=C(CSc1nnc(-c2ccc3nc(-c4ccc(Cl)cc4)[nH]c3c2)o1)Nc1ccc(Br)cc1`, the growth is 39.5% (inactive).
On the same count and under the same terms, for `COc1cc2c(cc1OC)CN(CCCCOc1cc(O)c3c(=O)cc(-c4ccccc4)oc3c1)CC2` the value was 114% (inactive); for `O=C(CSc1nnc(-c2c[nH]c3ccccc23)n1-c1ccccc1)c1ccc(Br)cc1`, 58.3% (inactive).
As to `Cc1ccc(/C=C/C(=O)c2ccc(NC(=O)CSc3nnc(-c4c[nH]c5ccccc45)n3-c3ccccc3)cc2)cc1`, the growth was 103% (inactive).
With `CC1=C(c2cc(-c3ccc(Cl)cc3)c(C#N)c(N)n2)C(c2ccccc2)NC(=S)N1` (centres undefined), the growth is 93.5% (inactive).
Turning to `COc1ccc(-c2cc(-c3cc(C(=O)c4ccccc4)n4ccc(C)cc34)nc(N)c2C#N)cc1`, the growth was 90% (inactive).
Still for that read-out and setting: for `COc1cc2c3c(n(CCCNCCO)c(=O)c2cc1OC)-c1nc2c(cc1C3=O)OCO2` the value was -3.64% (active); for `COc1ccc(/C=C/C(=O)c2ccc(N3CCN(C)CC3)cc2)c(C(F)(F)F)c1`, 86.4% (inactive); for `Cn1cc(/C=N/Nc2cccc(Cl)n2)c2ccccc21`, 92.5% (inactive).
Regarding `COc1ccc(C(=O)CSc2nnc(-c3c[nH]c4ccccc34)n2-c2ccccc2)cc1`, the growth was 77.4% (inactive).
With `N#Cc1c(NC(=O)c2ccc(C(F)(F)F)c(Cl)c2)sc2c1CCC(=O)C2`, the growth is -8.2% (active).
In the case of `COc1cc(/C=C/C(=O)c2ccc(NC(=O)CSc3nnc(-c4c[nH]c5ccccc45)n3-c3ccccc3)cc2)cc(OC)c1OC`, the growth was 108% (inactive).
On to `O=C(Nc1cccc([N+](=O)[O-])c1)Nc1cccc([N+](=O)[O-])c1`, for which the growth is 94.1% (inactive).
As to `COc1cc(NC(=O)CSc2nnc(-c3ccc4nc(-c5ccc(Cl)cc5)[nH]c4c3)o2)cc(OC)c1OC`, the growth was 132% (inactive).
Take `O=S(=O)(Nc1ncccn1)c1ccc(-n2c(-c3ccc(Br)cc3)nc(-c3ccccc3)c2-c2ccccc2)cc1`: the growth was 70.5% (inactive).
Regarding `CCN1CCN(Cc2ccc(C(=O)Nc3cccc(-c4cn(-c5ccc6oc(=O)ccc6c5)nn4)c3)cc2C(F)(F)F)CC1`, the growth is -100% (active).
As for `Cc1cc(=O)oc2cc(OCCCCOc3ccc(/C=C/C(=O)Nc4ccc(F)c(Cl)c4)cc3)ccc12`, the growth was 101% (inactive).
On to `Cc1cc(C)nc(/N=C(\N)Nc2ccc(S(=O)(=O)Nc3nc(C)cc(C)n3)cc2)n1`, for which the growth was 119% (inactive).
